PubChem BioAssay AID2314 (National Center for Advancing Translational Sciences (NCATS), 2010)
In all, about 300,000 compounds went through this assay and about 37,000 (12%) were called active. No stated cut-off is given here; in the data, active means max response mostly above about 13% (no sharp cut-off); inactive means mostly below about 14%. Only a selection was taken, and actives are over-represented in it overall.

Test: Cycloheximide Counterscreen for Small Molecule Inhibitors of Shiga Toxin; further: read at 38.3 µM for the half of the compounds with a filed dose; 0% is about no effect
Conditions: cell reporter, cycloheximide protein synthesis inhibition counterscreen; stronger effect = higher value

Row | SMILES | max response
1 | CCOC(=O)C1(Cc2ccccc2C)CCCN(S(C)(=O)=O)C1 (centres undefined) | 2.45% (inactive)
2 | CCn1c(SCC(=O)Nc2nccs2)nnc1-c1ccncc1 | -3.78% (inactive)
3 | Cc1cccc(C)c1Nc1nnc(SCC(=O)Nc2sccc2C#N)s1 | -1.09% (inactive)
4 | CCC(=O)Nc1ccc(-c2ccc(N3CCCCC3)nn2)cc1 | 42.9% (active)
5 | COc1ccc(NC(=O)CN2C(=O)COc3ccc(S(=O)(=O)N4CCOCC4)cc32)cc1 | -5.3% (inactive)
6 | C=CCOC(=O)C1=C(C)NC(C)=C(C(=O)OCC=C)C1c1cccs1 | 63.9% (active)
7 | CCOC(=O)c1c(C)n(C)c2ccc(OC)c(NS(=O)(=O)CC)c12 | 3.73% (inactive)
8 | CCOc1ccc(NC(=O)CSc2nncn2C)cc1 | 3.07% (inactive)
9 | Cc1nc(NC(=O)c2cccc(Cl)c2)sc1-c1csc(Nc2cccc(Cl)c2)n1 | -1.16% (inactive)
10 | COC(=O)c1c(C)oc(C)c1S(=O)(=O)Nc1ccc(C(C)C)cc1 | -1.83% (inactive)
11 | Cc1ccc(CNC(=O)C2CCCN2S(=O)(=O)c2ccc3c(c2)C(C)(C)C(=O)N3C)cc1 (centres undefined) | -3.55% (inactive)
12 | Cc1ccc(S(=O)(=O)c2c[nH]c3ccc(C)cc3c2=O)cc1 | -2.63% (inactive)
13 | O=C(Nc1cccc2ccccc12)c1onc2c1CCCC2 | 43.2% (active)
14 | C=CCn1c(SCCOc2ccc(OC)cc2)nnc1C(NC(=O)c1ccc(OC)cc1)C(C)C (centres undefined) | -2.43% (inactive)
15 | COc1ccc(C(=O)NC(=S)Nc2ccccc2N2CCN(S(C)(=O)=O)CC2)cc1OC | -0.375% (inactive)
16 | COc1ccccc1CN1CCNC(=O)C1CC(=O)N(C)CC1CCOCC1 (centres undefined) | -1.38% (inactive)
17 | COc1ccc(CNC(=O)CN(C(=O)c2csnn2)c2cnc3ccccc3c2)cc1 | -1.99% (inactive)
18 | O=C(Nc1cccc(C(=O)N2CCCC2)c1)c1ccccc1 | -1.45% (inactive)
19 | Cc1cccc(NC(=O)C2CCN(C(=O)NC3CCCCC3)CC2)c1 | -6.02% (inactive)
20 | Cc1ccc(NC(=O)c2cc(-c3ccccc3O)n[nH]2)cc1C | 12% (inactive)
21 | CCOC(=O)c1c(-c2ccccc2)oc2ccc(OCC(N)=O)cc12 | -1.21% (inactive)
22 | O=C(Nc1ccccc1N1CCCCC1)c1ccc2nccnc2c1 | -1.32% (inactive)
23 | Cc1nc(-c2ccccc2)sc1C(=O)/C=C/N(C)C | 45.3% (active)
24 | Cc1cc(/C=C2/SC(=O)N(CC(=O)OC(C)C)C2=O)c(C)n1C | 44% (active)

Row | SMILES | max response
25 | Cc1ccc(O)c(NC(=O)c2cc(-c3ccco3)on2)c1 | 17.2% (active)
26 | COc1ccc(Cc2nc3ccc(C(=O)NCC4CCOCC4)cc3o2)cc1OC | 23.6% (active)
27 | N#C/C(=C1/CCCN1)c1ccccn1 | -2.58% (inactive)
28 | Cc1cccc(C)c1NC(=O)CN1C(=O)C(C)Oc2ccccc21 (centres undefined) | 1.84% (inactive)
29 | COC(=O)c1sccc1NN1C(=O)c2ccccc2C1=O | 28.6% (active)
30 | CC(=O)NC1=NN(C(C)=O)C(C)(c2ccc(Cl)s2)S1 (centres undefined) | -1.1% (inactive)
31 | Cc1ccc(S(=O)(=O)N2CCC(C(=O)NCC3CCCO3)CC2)cc1 (centres undefined) | -2.91% (inactive)
32 | Cc1cnc(NC(=O)CSc2c(Cl)cccc2Cl)s1 | 5.96% (inactive)
33 | CONc1nc2nonc2nc1NOC | -2.64% (inactive)
34 | COc1ccc(NC(=O)c2cc(-c3cc(OC)c(OC)c(OC)c3)nc3ccccc23)c(OC)c1 | -6.98% (inactive)
35 | Cc1cccc(-n2cc(CN3CCN(C(=O)c4ncn[nH]4)CC3)c(-c3cccc(F)c3)n2)c1 | 20.6% (active)
36 | Fc1ccccc1CCNc1nnnn1-c1ccccc1 | 0.858% (inactive)
37 | COc1ccc(S(=O)(=O)N2CCC(C(=O)NCc3ccco3)CC2)cc1C | -1.76% (inactive)
38 | O=C(CSc1nc2ccccc2[nH]1)Nc1nc(-c2ccccc2)c(-c2ccccc2)o1 | 0.677% (inactive)
39 | CCn1cc(C(=O)NCC(=O)NC(C)(C)CO)c(=O)c2cc3c(cc21)OCO3 | 1.3% (inactive)
40 | NC(=O)C1=C[C@H](c2csc3ccccc23)C[C@H](OCc2ccc(CO)cc2)O1 | 20.4% (active)
41 | Cc1cnc(NC(=O)CSc2nnc(-c3ccccc3)n2Cc2ccccc2)s1 | -3.18% (inactive)
42 | O=C(CN1C(=O)c2cccc3cccc1c23)Nc1ccccc1 | -0.618% (inactive)
43 | O=C(Nc1nnc(C2=COCCO2)o1)c1ccc([N+](=O)[O-])s1 | -2.32% (inactive)
44 | Oc1ccc(-c2nncn2-c2ccccc2)cc1 | 1.52% (inactive)
45 | CN(CC(=O)Nc1c(Cl)cccc1Cl)C(=O)c1ccncc1 | -0.763% (inactive)
46 | O=C(Cn1nc(C(=O)O)c2ccccc2c1=O)Nc1ccc(F)cc1 | 5.62% (inactive)
47 | CC(C)C(=O)N1c2ccccc2NC2=C(C(=O)CCC2)C1c1ccc(N(C)C)cc1 (centres undefined) | 21.8% (active)
48 | CN(CC(=O)NCc1ccc(Cl)cc1)S(=O)(=O)c1cccs1 | 10.2% (active)

Row | SMILES | max response
49 | COc1ccc(Cl)cc1NC(=O)CCS(=O)(=O)c1ccc(Br)cc1 | -3.81% (inactive)
50 | Cc1ccc(-n2nc(C)c(/C=N/NC(=O)c3cccs3)c2Cl)cc1 | 41.5% (active)
51 | COC(=O)c1cc(S(=O)(=O)NCC2CCN(Cc3ccc(Cl)cc3)CC2)cn1C | -2.79% (inactive)
52 | CCN(CC)S(=O)(=O)c1ccc(N2CC(C(=O)NCc3cccnc3)CC2=O)cc1 (centres undefined) | -8.09% (inactive)
53 | COc1ccccc1N1CCN(C(=O)CCS(=O)(=O)c2ccc3c(c2)NC(=O)C(C)S3)CC1 (centres undefined) | 18.6% (inactive)
54 | O=C1Nc2cc(C(=O)N3CCC(N4CCCCC4)CC3)ccc2S/C1=C\c1ccccc1 | -5.33% (inactive)
55 | CCOC(=O)/C=c1\s/c(=C\c2ccc(C#N)cc2)c(=O)n1CC(=O)Nc1cccc(C)c1C | -1.86% (inactive)
56 | CCCCCCC12CCC(C(=O)O)(CC1)CC2 | -3.19% (inactive)
57 | COCCNC(=O)NC(=O)COC(=O)C1(c2ccc(Cl)cc2)CC1 | 7.97% (inactive)
58 | CCc1ccc(-c2nn(-c3ccccc3)cc2CSC(=N)N)cc1 | -12.4% (inactive)
59 | O=C(Nc1ccc2c(c1)OCCO2)c1cnccn1 | 33% (inactive)
60 | COc1ccc(S(=O)(=O)N2CCN(c3ncnc4c(-c5ccccc5)nsc34)CC2)cc1 | -2.92% (inactive)
61 | Cc1ccnc(NC(=O)CCCOc2ccccc2)c1 | 9.11% (inactive)
62 | Cn1c(=O)c2c(nc(N3CCCCCC3)n2CC(=O)c2ccc(Br)cc2)n(C)c1=O | 4.19% (inactive)
63 | Cc1ccc(C(=O)NC2CCN(C(=O)Nc3ccccc3Cl)CC2)cc1 | -2.19% (inactive)
64 | Cc1cc(C)c2c(Cn3ccnc3)cc(=O)oc2c1 | -3.34% (inactive)
65 | CC(NS(=O)(=O)c1ccc(Br)cc1)C(=O)NCC1CCCO1 (centres undefined) | -1.6% (inactive)
66 | CCCCC(C(=O)NC(C)(C)C)N(Cc1ccccc1)C(=O)c1snc(C(N)=O)c1N (centres undefined) | -0.829% (inactive)
67 | COc1ccc(/C=C2\N=C3CCCN3C2=O)cc1 | 39.3% (active)
68 | CCOC(=O)c1c(NC(=O)C(C)Sc2c[nH]c3ccccc23)sc2c1CCC2 (centres undefined) | -0.942% (inactive)
69 | COC(=O)c1ccc(CNC(=O)C2CCC(=O)N(Cc3ccccn3)C2)cc1 (centres undefined) | -0.637% (inactive)
70 | COCCCn1c2nc3ccccc3nc2c2c(=O)n(Cc3ccc(Cl)cc3)c(C)nc21 | 1.89% (inactive)
71 | CCOc1ccc(N(CC)S(=O)(=O)c2cccc3nsnc23)cc1 | -1.34% (inactive)
72 | CC(=O)c1cccc(NC(=O)C2CCN(C(=O)c3ccccc3Cl)CC2)c1 | -2.1% (inactive)

Row | SMILES | max response
73 | CCc1c(C)sc(NC(=O)/C=C/c2ccc3c(c2)OCO3)c1C(=O)OC | 16.3% (inactive)
74 | CCN(CC)S(=O)(=O)c1ccc(-c2cn3ccc(C)cc3n2)cc1 | 45.6% (active)
75 | Cc1ccccc1OCC(=O)NNC(=O)c1cc(S(=O)(=O)N(C)C)ccc1N1CCCC1 | -2.55% (inactive)
76 | Cc1noc(C)c1COc1ccc2ccc(=O)oc2c1 | -2.41% (inactive)
77 | CC(=O)OCCN(CCCn1c(-c2ccncc2)nc2ccccc21)c1nc(-c2ccc(C)cc2)cs1 | -0.764% (inactive)
78 | Cc1ccc(OCC(=O)Nc2ccccc2C(=O)NC2CC2)cc1C | -1.62% (inactive)
79 | CC(=O)N1C(C)c2ccccc2C(C)(C)CC12CCCCC2 (centres undefined) | -1.42% (inactive)
80 | CN(C(=O)CN1C(=O)CCSc2ccc(S(=O)(=O)N3CCCC3)cc21)c1ccccc1 | 1.23% (inactive)
81 | CC(=O)c1ccc(N2CCN(C(=O)C3CCN(S(=O)(=O)c4ccc5c(c4)CC(C)N5C(=O)C4CC4)CC3)CC2)cc1 (centres undefined) | -0.93% (inactive)
82 | CN1C(CC(=O)Nc2ccc(Br)cc2)c2ccccc2CC1(C)C (centres undefined) | 7.55% (inactive)
83 | CCN(CC)c1ccc(C(=O)N/N=C/c2ccc(N3CCOCC3)cc2)cc1 | -3.32% (inactive)
84 | COc1ccc(CNC(=O)CSc2n[nH]c(N)n2)cc1OC | -3.7% (inactive)
85 | Cc1nc(CNS(=O)(=O)c2cccnc2)cs1 | -2.9% (inactive)
86 | COc1ccc(S(=O)(=O)NCCc2cc3ccc(C)c(C)c3[nH]c2=O)cc1 | -6.24% (inactive)
87 | NC(=O)C1CCN(C(=O)/C(=C/c2ccco2)NC(=O)c2ccccc2)CC1 | -1.45% (inactive)
88 | COC(=O)COc1cccc2c(=O)n(CC(=O)NCc3ccccc3)ccc12 | -1.91% (inactive)
89 | Cc1nc(/N=C(\N)NC(=O)NC2CCCCC2)nc2ccccc12 | 8.1% (inactive)
90 | O=C(NCCCCc1ccccc1)C1CC(c2ccc([N+](=O)[O-])cc2)=NO1 (centres undefined) | 1.79% (inactive)
91 | O=C(NC(=S)NC1CCSC1=O)c1ccccc1F (centres undefined) | 24.5% (active)
92 | COc1ccccc1CNC(=O)c1cc(=O)c2ccccc2o1 | 28.7% (inactive)
93 | O=C1CCCC(O)=C1N=Nc1ccc2ncsc2c1 | 49.2% (active)
94 | CCS(=O)(=O)N1Cc2ccccc2CC1C(=O)Nc1nc2ccc(F)cc2s1 (centres undefined) | 77.8% (active)
